Sampled rows, rich in hits. Any-hit rate of the full collection: about 9%.
ALDH1A1 inh: qHTS Assay for Inhibitors of Aldehyde Dehydrogenase 1 (ALDH1A1); 220,000 tested, 7.3% active; Aldehyde dehydrogenase 1A1 (Homo sapiens), P00352; Potency, µM (highest dose often 75.3 µM), hits mostly inhibitors; Purified ALDH1A1, NADH fluorescence, propionaldehyde substrate
HPGD block: qHTS Assay for Inhibitors of HPGD (15-Hydroxyprostaglandin Dehydrogenase) | 15-hydroxyprostaglandin dehydrogenase [NAD(+)] (Homo sapiens), P15428 | AID 894, 2007 | 150,000 tested, 4.3% active | purified HPGD, NADH fluorescence kinetic, PGE2 substrate | Potency, µM, most hits filed as inhibitors
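NADH formation kinetics: reaction with 30 uM PGE2 and 1 mM NAD+ (final), 20 nM enzyme, Tris-HCl pH 8 with Tween 20, after 15 min compound preincubation at room temperature. Fluorescence change, last versus first of five reads.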
IMPase cell inh: qHTS Assay for Identifying the Cell-Membrane Permeable IMPase Inhibitors; 120,000 tested, under 10 active; inhibition (IP1 accumulation), % at 46.1 µM; CHO-M1 cells, IP1 accumulation, HTRF TR-FRET ratio; Inositol monophosphatase 1 (Rattus norvegicus), P97697; AID 901, 2007; active means well fitted curve in the direction sought with a large enough effect in the signal ratio, not every such curve was filed as active; inconclusive means small, poorly fitted or top-dose-only effect, or a change in a side signal; inactive means no such curve, though single readings can be large or run the other way; the % refers to the signal ratio;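 further: cells stimulated with carbachol in lithium chloride buffer; higher means more IMPase inhibition seen as more IP1 and lower FRET ratio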
Target sequence (P97697 whole entry, looked up): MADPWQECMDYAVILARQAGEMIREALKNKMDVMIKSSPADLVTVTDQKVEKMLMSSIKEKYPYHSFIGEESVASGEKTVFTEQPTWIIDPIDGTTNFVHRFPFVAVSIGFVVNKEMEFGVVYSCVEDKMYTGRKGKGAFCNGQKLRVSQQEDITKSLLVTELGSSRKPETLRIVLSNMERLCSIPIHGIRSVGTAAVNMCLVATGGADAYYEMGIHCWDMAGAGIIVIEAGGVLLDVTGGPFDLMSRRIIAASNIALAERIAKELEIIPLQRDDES
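Elevated IP1 in lysates lowers TR-FRET signal (665/620 ratio and 620 channel reported). Cells were CHO-M1, given carbachol (50 uM as added) plus 50mM LiCl, pH 7.4, 30 min, 37C; compounds titrated up to 46 uM; AC50 by Hill equation.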
Each line names hits and unclear results; the compound was inactive in the other large screens. Unless noted, the call rests on the fitted dose curve; in most records, active means well fitted inhibition curve with a large enough effect (not every such curve was filed as active); inconclusive means small, poorly fitted or top-dose-only effect, or another doubt; inactive means no such curve, though single readings can be large or run the other way.

Cc1ccc(C(=O)N2CCCC(C(=O)c3ccc(Oc4ccccc4)cc3)C2)cn1 (stereo not given)	none (no result: HPGD block, IMPase cell inh)
CC1CCN(S(=O)(=O)c2ccc(NC(=O)Cc3cccs3)cc2)CC1	none
O=C(CSc1ccccc1C(=O)O)c1ccc([N+](=O)[O-])cc1	ALDH1A1 inh 16µM (no result: HPGD block, IMPase cell inh)
O=C(/C=C\c1ccc(O)c(O)c1)OCCc1ccccc1	none (no result: ALDH1A1 inh, HPGD block)
O=C(Nc1cccnc1)c1ccccc1F	none
CCOC(=O)CNC(=O)c1ccc(-c2nn(C)c(=O)c3ccccc23)cc1	none (no result: ALDH1A1 inh, HPGD block)
CC1CCCCC1NC(=O)C1CCN(C(=O)c2sccc2-n2cccc2)CC1 (stereo not given)	ALDH1A1 inh 1.1µM
O=S(=O)(Nc1ccc(S(=O)(=O)N2CCOCC2)cc1)c1ccccc1	none
Cc1ccc(NC(=O)Cn2nc(C)c([N+](=O)[O-])c2C)cc1C	ALDH1A1 inh 20µM (no result: HPGD block, IMPase cell inh)
CCN1CCc2c(sc(NC(=O)c3ccc(S(=O)(=O)N4CCOCC4)cc3)c2C(N)=O)C1	ALDH1A1 inh 40µM
O=C1CC(c2ccncc2)c2cc3c(cc2N1)OCO3 (stereo not given)	none
COc1ccccc1CN1C(=O)CN(C2CCCCCC2)C(=O)C1c1ccc(F)cc1 (stereo not given)	ALDH1A1 inh inconclusive
CCOCCCNC(C(=O)Nc1ccc(OC)c(Cl)c1)c1ccccc1 (stereo not given)	ALDH1A1 inh 2.2µM (no result: HPGD block, IMPase cell inh)
Cc1ccc(N=C2NC(=O)/C(=C/c3cn(C)c4ccccc34)S2)cc1C	none (no result: IMPase cell inh)
CN(C)c1ncc([N+](=O)[O-])cc1C(F)(F)F	ALDH1A1 inh 14µM (no result: HPGD block, IMPase cell inh)
COc1cc(C(O)P(=O)(OCCC(C)C)c2ccc(N(C)C)cc2)cc(OC)c1OC (stereo not given)	none (no result: HPGD block, IMPase cell inh)
COc1ccc(N2C(=O)[C@@H]3[C@H](C2=O)[C@H]2c4ccccc4C=CN2[C@@H]3C(=O)Nc2ccccc2)cc1	ALDH1A1 inh 25µM
O=C(NC1CCCCC1NC(=O)c1cccs1)c1cccs1 (stereo not given)	none
COc1ccccc1OCCCOc1ccc(C)cc1Br	HPGD block inconclusive (no result: IMPase cell inh)
CC(=O)CCC(=O)N1CCCC(CNC(=O)c2ccc(-c3ccccc3)cc2)C1 (stereo not given)	none (no result: HPGD block, IMPase cell inh)
CCOC(=O)C1(CCCc2ccccc2)CCN(C(=O)c2ccoc2)CC1	ALDH1A1 inh 3.98µM (no result: HPGD block, IMPase cell inh)
Clc1ccccc1C1=CC(c2ccco2)n2nnnc2N1 (stereo not given)	ALDH1A1 inh 12.6µM (no result: HPGD block, IMPase cell inh)
O=C1C(CCC(O)c2ccc(F)cc2)C(c2ccc(O)cc2)N1c1ccc(F)cc1 (stereo not given)	none (no result: IMPase cell inh)
C=CCn1c(Cc2cccs2)nnc1SC/C=C/c1ccccc1	none
O=C(Nc1cccc(F)c1)N1CC2(CCN(S(=O)(=O)c3ccccc3)CC2)C1	none (no result: IMPase cell inh)
CC[C@H](C)[C@@H](NC(=O)O[C@@H]1C(=O)c2ccc(OC)cc2O[C@H]1c1ccc2c(c1)OCO2)C(=O)OC	ALDH1A1 inh inconclusive (no result: IMPase cell inh)
CCCS(=O)(=O)c1nc(S(=O)(=O)c2ccc(C)cc2)c(N2CCc3ccccc3C2)s1	ALDH1A1 inh 1.41µM
COc1cc(C(=O)Nc2cc(C)cc(C)c2)c(-n2cnnn2)cc1OC	none (no result: HPGD block, IMPase cell inh)
CC(C)C(=O)Nc1ccc(C(=O)NN2C(=O)c3ccccc3C2=O)cc1	none (no result: IMPase cell inh)
O=C(c1cc(C(F)(F)F)cc(C(F)(F)F)c1)N1CCC2(CCCN(c3ccccc3)C2)CC1	none (no result: IMPase cell inh)
O=c1[nH]c2cc(Cl)c(Cl)cc2[nH]c1=O	HPGD block inconclusive
COC(=O)N1CCC2(CC1)CN(C(=O)Nc1cccc(C#N)c1)C2	none (no result: IMPase cell inh)
Cc1ccc(C)c(NC(=O)COc2cccc3c2CCN(Cc2ccccc2C)C3=O)c1	ALDH1A1 inh inconclusive
CN(Cc1ccccc1)C(=O)c1ccc2c(c1)OCCO2	ALDH1A1 inh inconclusive, HPGD block 14µM
O=C(NC1CCS(=O)(=O)C1)c1cccc(S(=O)(=O)N2CCCC2)c1 (stereo not given)	none (no result: HPGD block, IMPase cell inh)
COc1ccc(NC(=O)C2C3CCC4C(CCC32)C4(Cl)Cl)cc1 (stereo not given)	none (no result: IMPase cell inh)
COc1cc(/C=N/NC(=O)C(=O)/C=C2\NC3(CCCC3)Cc3ccccc32)ccc1O	none
O=C(c1ccco1)[C@@H]1[C@@H]2C(=O)N(c3ccccc3)C(=O)[C@@H]2C2c3ccccc3C=CN21 (stereo not given in full)	ALDH1A1 inh 2.2µM, HPGD block inconclusive
Cc1ccsc1/C=N/n1c(-c2cccnc2)n[nH]c1=S	ALDH1A1 inh inconclusive, HPGD block inconclusive

Screening results from PubChem BioAssay.
